{"source": "PubChem BioAssay AID623868", "about": "(Vanderbilt High Throughput Screening Facility, 2012)", "note": "In all, about 2,100 compounds went through this assay and about 760 (36%) were called active. Only a sample is shown. Values without a mark were called inactive.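 How the source made its calls: active means thallium-flux fluorescence traces judged by eye to show enhanced or reduced glutamate response, manual score 1 or -1, so both directions (some results past the limit were not filed as active); inactive means the rest, including fluorescent or raised-baseline compounds.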", "data": [{"assay": "non-GIRK thallium flux modulation in mGlu8 cells, confirmation, counter-screen for GIRK activator project, cell-based, HEK-293 rmGlu8, no GIRK (AID 623868);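 further: extra codes mark interference with 3 for fluorescent and 4 for baseline rise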", "settings": "thallium flux fluorescence, at 10 µM, actives lie on both sides, codes: 1 enhancer, -1 blocker, 0 none, thallium stimulus containing EC20 glutamate", "values": [{"smiles": "Cc1ccc2c(c1)N(CC(=O)N(Cc1ccccn1)Cc1ccco1)C(=O)C(C(C)C)O2", "note": "(configuration not stated)", "manual score": 0}, {"smiles": "CCn1c(O)c(N=NC(=O)CNc2cccc(C)c2)c2ccccc21", "manual score": "1 (active)"}, {"smiles": "CCCCOC(=O)c1ccc(NC(=S)NC(=O)c2c(Cl)cnn2C)cc1", "manual score": 0.5}, {"smiles": "Cn1cccc1/C=N/n1c(-c2ccc(C(C)(C)C)cc2)n[nH]c1=S", "manual score": 0}, {"smiles": "CCOC(=O)C(CC)n1cnc2c(nnn2-c2ccc(OC)cc2)c1=O", "note": "(configuration not stated)", "manual score": "-1 (active)"}, {"smiles": "C=CCn1c(SCC(=O)Nc2sccc2C(N)=O)nc2ccc(Cl)cc2c1=O", "manual score": "1 (active)"}, {"smiles": "CC1(C)Cc2ccccc2-c2nnc(SCC(=O)N3CCN(c4ccccc4)CC3)n21", "manual score": 0}, {"smiles": "N#C/C(=C/c1ccc(N2CCOCC2)o1)c1nc2ccccc2[nH]1", "manual score": 3}, {"smiles": "CC(C)c1ccc(-n2cccc2/C=C2/C(=N)N3C=CSC3=NC2=O)cc1", "manual score": 0}, {"smiles": "O=C(Nc1ccccc1C(=O)N/N=C/c1ccco1)c1ccccc1", "manual score": "1 (active)"}, {"smiles": "O=C1OC2(CCCCC2)OC(=O)C1=CNc1nc2ccccc2s1", "manual score": "1 (active)"}, {"smiles": "CCCC1COC(Cn2cncn2)(c2ccc(C)cc2)O1", "note": "(configuration not stated)", "manual score": 0}, {"smiles": "CC1CCCCC1n1c(=S)[nH]c2ccccc2c1=O", "note": "(configuration not stated)", "manual score": "1 (active)"}, {"smiles": "CC(=O)c1ccc(OC(=O)N(c2ccccc2)c2ccccc2)cc1", "manual score": 0}, {"smiles": "CCOc1ccc(-n2c(Cc3cc(=O)[nH]c(=O)[nH]3)nnc2SC(C)C(=O)OC)cc1", "note": "(configuration not stated)", "manual score": 0}, {"smiles": "Cc1cccc2cc(/C=C3\\N=C(c4ccccc4)OC3=O)c(N3CCOCC3)nc12", "manual score": 3}, {"smiles": "O=C(NC(=S)N1CCCCC1)c1cccs1", "manual score": "1 (active)"}, {"smiles": "N=c1c(C(=O)NCc2ccco2)cc2c(=O)n3ccccc3nc2n1CCc1ccccc1", "manual score": 0}, {"smiles": "Cc1ccc(NC(=S)c2nc3ccccc3[nH]2)c(C)c1", "manual score": "1 (active)"}, {"smiles": "CN(C)c1nc(OCCNC(=O)COc2ccc(Cl)cc2Cl)nc(N2CCOCC2)n1", "manual score": 0}, {"smiles": "CCCCOc1cccc(OCCCC)c1C(=O)Nc1cc(C)on1", "manual score": 0}, {"smiles": "S=c1nn[nH]n1C12CC3CC(CC(C3)C1)C2", "manual score": "1 (active)"}, {"smiles": "CC(c1ccco1)N(C(=O)c1ccccc1NS(=O)(=O)c1cc([N+](=O)[O-])ccc1Cl)c1ccccn1", "note": "(configuration not stated)", "manual score": "1 (active)"}, {"smiles": "CC(C)c1nc(=S)c2ccccc2[nH]1", "manual score": "1 (active)"}, {"smiles": "NC(=O)c1ccc(Cc2ncc(C(F)(F)F)cc2Cl)s1", "manual score": 0}, {"smiles": "O=C(c1ccco1)N1CCN(c2ncnc3scc(-c4cccs4)c23)CC1", "manual score": 0}, {"smiles": "S=C(NCc1ccco1)Nc1ccc(Cl)c(Cl)c1", "manual score": 0}, {"smiles": "Oc1ccccc1CNc1ccc(Br)cn1", "manual score": 0}, {"smiles": "CCCN(CCC)CCNC(=O)C(NS(=O)(=O)c1ccc2c(c1)CCC(=O)N2)c1ccccc1", "note": "(configuration not stated)", "manual score": 0}, {"smiles": "CN(C)CCNc1ncnc2c1cnn2-c1ccc(Cl)cc1", "manual score": 0}, {"smiles": "NS(=O)(=O)c1ccc(NC(=O)C2COc3ccccc3O2)cc1", "note": "(configuration not stated)", "manual score": 0}, {"smiles": "CC/C(=N\\NC(=S)Nc1cc(C)ccc1C)c1ccc(OC(F)F)cc1", "manual score": 0}, {"smiles": "Cc1ccc(-c2cnc(NC(=O)CCC(=O)N3CCCCC3)n2C)cc1", "manual score": 0}, {"smiles": "COc1cc2c(C(=O)N3CCN(C4CCCCC4)CC3)cn(CC(C)C)c(=O)c2cc1OC", "manual score": 0}, {"smiles": "Cc1[nH]n2c(=O)cc(C(C)(C)C)nc2c1-c1ccccc1", "manual score": "1 (active)"}, {"smiles": "Cc1cc2c(cc1C)NC(c1c(C)n(C)n(-c3ccccc3)c1=O)C1=C(CC(C)(C)CC1=O)N2", "note": "(configuration not stated)", "manual score": 3}, {"smiles": "CCOC(=O)CN1NC2(CCC(C(C)(C)C)CC2)NC1=S", "note": "(configuration not stated)", "manual score": 0}, {"smiles": "CCCCn1c(-c2ccc(Cl)cc2)nc2c(=O)n(C)c(=O)[nH]c21", "manual score": 0}, {"smiles": "Clc1ccccc1-c1nnc2sc(-c3ccc4c(c3)OCO4)nn12", "manual score": 0}, {"smiles": "Cc1ccc2nsnc2c1NC(=S)NC(=O)c1ccco1", "manual score": "1 (active)"}, {"smiles": "Cc1[nH]n(-c2ccc(F)cc2)c(=O)c1/C=N/c1sc2c(c1C#N)CCCC2", "manual score": 3}, {"smiles": "CC1(C)Cc2ccccc2C(/C(=N\\Nc2cccc(Cl)c2)C(N)=O)=N1", "manual score": 0}, {"smiles": "O=C(Nc1nc(-c2cc3ccccc3oc2=O)cs1)c1ccc(Br)o1", "manual score": 0}, {"smiles": "CCC(CC)c1nnc(NC(=O)C2COc3ccccc3O2)s1", "note": "(configuration not stated)", "manual score": 0}, {"smiles": "Cc1ccc(NC2CC(=O)N(CCc3ccccc3)C2=O)cc1", "note": "(configuration not stated)", "manual score": 0}, {"smiles": "CCCCc1ccc(NC(=S)Nc2cccnc2)cc1", "manual score": 0}, {"smiles": "CC1CC(=S)Nc2ccccc2N1Cc1ccccc1", "note": "(configuration not stated)", "manual score": 0}, {"smiles": "C=CCOc1ccc(/C(O)=C2/C(=O)C(=O)N(CCCN3CCOCC3)C2c2ccccc2)cc1", "note": "(configuration not stated)", "manual score": 0}, {"smiles": "Cc1nc(C)c(C(=O)Nc2ccc(Oc3ccccc3)cc2)o1", "manual score": 0}, {"smiles": "Cc1ccc(-c2nnc(SCC(=O)Nc3cccc(C(=O)N4CCOCC4)c3)n2C)cc1", "manual score": 0}, {"smiles": "CN(C)CCCNC(=O)c1ccc(-c2nc(-c3ccc(Cl)cc3)cs2)cc1", "manual score": 0}, {"smiles": "CCOC(=O)C1=C(CC)Nc2ccccc2N=C1NC(=O)Nc1ccc(Cl)c(Cl)c1", "manual score": 0}, {"smiles": "CCOc1cc(/C=N/NC(=O)CNc2cccc(C)c2)ccc1OC(=O)c1ccccc1", "manual score": 0}, {"smiles": "COc1ccc(C(=O)Nc2ccc(S(=O)(=O)NCc3ccco3)cc2)cc1OC", "manual score": -0.5}, {"smiles": "Cn1c(-c2ccc(-c3ccccc3)cc2)c[nH]c1=S", "manual score": 0}, {"smiles": "CSCSC1=C(C#N)C(c2ccc(Cl)cc2)C(C(C)=O)=C(C)N1", "note": "(configuration not stated)", "manual score": 0}, {"smiles": "CC(C)CCn1c(CN2CCN(Cc3ccccc3)CC2)nc2c1c(=O)[nH]c(=O)n2C", "manual score": 0}, {"smiles": "CC1Cc2ccccc2N1C(=S)NC(=O)c1ccc(Cl)cc1Cl", "note": "(configuration not stated)", "manual score": "1 (active)"}, {"smiles": "O=C(Cc1ccccc1)Nc1nc(=O)c2ccccc2s1", "manual score": "1 (active)"}, {"smiles": "CCN(CC)CCn1c(NC(=O)c2ccc(Cl)cc2)nc2ccccc21", "manual score": 0}, {"smiles": "O=C(NC(=S)Nc1ccccc1N1CCCCC1)c1ccco1", "manual score": 0}, {"smiles": "CCCCn1c(N)c(C(=S)NC(=O)CC(C)(C)C)c(=O)n(C)c1=O", "manual score": "1 (active)"}, {"smiles": "CC1CCCCN1Cc1nc2c(c(=O)n(C)c(=O)n2C)n1CCc1ccccc1", "note": "(configuration not stated)", "manual score": 0}, {"smiles": "CCCc1ccc(OCC(=O)NNC(=S)NC(=O)c2ccco2)cc1", "manual score": "1 (active)"}, {"smiles": "CC1CCCC(NC(=S)NC(=O)c2cncc(Br)c2)C1C", "note": "(configuration not stated)", "manual score": "1 (active)"}, {"smiles": "COc1ccccc1C(=O)NC(=S)NNC(=O)c1sc2ccccc2c1Cl", "manual score": "1 (active)"}, {"smiles": "Cn1nc(C(F)(F)F)c2cc(NC(=O)OCc3ccc(F)cc3)sc21", "manual score": 0}, {"smiles": "CCOc1ccc(-n2c(SC(C)C(=O)OC)nc3c(c2=O)SCC3)cc1", "note": "(configuration not stated)", "manual score": "-1 (active)"}, {"smiles": "Cc1cccc2sc(NC(=O)Cn3cccc3)nc12", "manual score": "1 (active)"}, {"smiles": "Cc1ccc(Nc2cc(C)nn2-c2nc(C)cc(=O)[nH]2)cc1", "manual score": "1 (active)"}, {"smiles": "CCC1c2ccc(C)n2CCN1C(=O)Nc1ccccc1C(=O)OC", "note": "(configuration not stated)", "manual score": 0}, {"smiles": "CCCn1c(SC(C(=O)Nc2cc(C)ccc2OC)c2ccccc2)nc2ccccc2c1=O", "note": "(configuration not stated)", "manual score": "1 (active)"}, {"smiles": "O=C(NC(=S)Nc1ccccc1N1CCOCC1)c1cccs1", "manual score": "1 (active)"}, {"smiles": "Cc1cccc(OCC(O)Cn2c(=N)n(CCN3CCCCC3)c3ccccc32)c1", "note": "(configuration not stated)", "manual score": 0}, {"smiles": "CCN(CC)C(=S)NC(=O)c1ccc(Cl)cc1Cl", "manual score": "1 (active)"}, {"smiles": "C=CCNCc1cccn1-c1sc2c(c1C#N)CCCC2", "manual score": 0}, {"smiles": "Cc1cc(N2CCC(C)CC2)n2ncc(-c3ccccc3)c2n1", "manual score": 0}, {"smiles": "COC(=O)c1cc(CSc2nc3ccc(C)cc3[nH]2)oc1C", "manual score": "-1 (active)"}, {"smiles": "N#CCSc1nc2ccc(N3CCOCC3)cc2c(=O)n1CCc1ccccc1", "manual score": 0}, {"smiles": "COc1ccc2c(c1)C(C)=CC(C)(C)N2C(=O)CNCc1ccc2c(c1)OCO2", "manual score": 0}, {"smiles": "COc1ccccc1Nc1ccc(Nc2ccccc2OC)nn1", "manual score": 0}, {"smiles": "CC(C)CCOP(=O)(c1ccc(N(C)C)cc1)C(O)c1ccccn1", "note": "(configuration not stated)", "manual score": 0}, {"smiles": "CC(C)CN(C(=O)COC(=O)Cc1n[nH]c(=O)c2ccccc12)C1CCS(=O)(=O)C1", "note": "(configuration not stated)", "manual score": 0}, {"smiles": "CCOC(=O)Cn1c(=N)n(CCOc2cccc(C)c2)c2ccccc21", "manual score": 0}, {"smiles": "CCOC(=O)c1c(C)oc2ccc(O)c(CN3CCCCC3)c12", "manual score": 0}, {"smiles": "CCCC(=O)Nc1ccccc1N1CCN(C(=O)c2ccccc2)CC1", "manual score": "-1 (active)"}, {"smiles": "O=C(Nc1nnc(-c2cccs2)o1)c1cccc(C(F)(F)F)c1", "manual score": "1 (active)"}, {"smiles": "O=C(NC(=S)N1CCN(Cc2ccc3c(c2)OCO3)CC1)c1ccc(Cl)cc1", "manual score": "1 (active)"}, {"smiles": "CC(C)(C)C(=O)/C=c1\\[nH]c(=O)/c(=C\\c2ccc(F)cc2)s1", "manual score": 0.5}, {"smiles": "O=C(COc1ccc(Br)cc1Br)NC(=S)N1CCCc2ccccc21", "manual score": 0.5}, {"smiles": "CC1=NN(c2ccccc2)C(=O)/C1=C\\c1c(C)[nH]n(-c2ccccc2)c1=O", "manual score": 0}, {"smiles": "COCC(=O)/C=C1\\Sc2ccccc2N1C", "manual score": 0}, {"smiles": "Fc1ccc2nc(Nc3nc4c(F)cc(F)cc4s3)sc2c1", "manual score": "1 (active)"}, {"smiles": "O=C(NC(=S)Nc1nc2c(s1)CCCC2)c1ccccc1", "manual score": 0}, {"smiles": "O=C(CSc1nc(-c2ccccc2)cc(=O)[nH]1)N1CCc2ccccc21", "manual score": 0}, {"smiles": "COc1ccccc1-c1ccc(NC2CCCC2)nn1", "manual score": "-1 (active)"}, {"smiles": "CCCCn1c(SCC(N)=O)nc2c(sc3ccccc32)c1=O", "manual score": "1 (active)"}, {"smiles": "CCC(C)n1c(=S)[nH]c2c(sc3ccc([N+](=O)[O-])cc32)c1=O", "note": "(configuration not stated)", "manual score": "1 (active)"}, {"smiles": "CC1CCCC(NC(=S)NC(=O)c2ccccc2Br)C1C", "note": "(configuration not stated)", "manual score": "1 (active)"}, {"smiles": "Fc1ccc(CSc2nc3ccccc3[nH]2)c2ccccc12", "manual score": 0}, {"smiles": "CCCn1nc2cc(C(=O)NCCc3ccc(C)cc3)ccc2c1OCC", "manual score": 0}, {"smiles": "COc1ccc(CCC(=O)NCc2cnn(C)c2)cc1", "manual score": 0}, {"smiles": "CCCOC(=S)NC(=O)c1sc2ccccc2c1Cl", "manual score": "1 (active)"}, {"smiles": "COC(=O)c1c(NS(=O)(=O)c2ccc(C)cc2)sc2c1CCC(C)C2", "note": "(configuration not stated)", "manual score": "1 (active)"}, {"smiles": "C=CCN1CCN(C(c2ccc(Cl)cc2)c2nnnn2CCc2ccc(OC)c(OC)c2)CC1", "note": "(configuration not stated)", "manual score": 0.5}, {"smiles": "CC1CCN(c2ncccc2C(=O)O)CC1", "manual score": 0}, {"smiles": "COc1ccc(/C=N\\NC(=S)SCN2C(=O)C3CCC(C)(C2=O)C3(C)C)cc1", "note": "(configuration not stated)", "manual score": "1 (active)"}, {"smiles": "CN(C)Cc1cc(C(C)(C)C)c(O)c(C(C)(C)C)c1", "manual score": 0}, {"smiles": "CC(C)N=c1scc(-c2cccs2)n1/N=C/c1ccc(O)c(O)c1O", "manual score": 0}, {"smiles": "CC1(C)Cc2c(sc3[nH]c(=S)n(Cc4ccco4)c(=O)c23)CO1", "manual score": "1 (active)"}, {"smiles": "S=C1Nc2cc(Cl)ccc2Sc2ccccc21", "manual score": "1 (active)"}, {"smiles": "Cc1cc(=O)n2[nH]c(C)c(-c3ccccc3)c2n1", "manual score": -0.5}]}]}
